LmPK inhibitor: inhibitors of Leishmania mexicana pyruvate kinase | purified LmPK, Kinase-Glo ATP luminescence, 1 h | hit rate 0.37% among 290,000 | Q27686 | Potency, µM (series often up to 57.5 µM), hits mostly inhibitors | AID 1721
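0.1 nM LmPK, 0.5 mM PEP, 0.1 mM ADP; 50 mM imidazole pH 7.2, 7 mM MgCl2, 50 mM KCl; 1 h RT. Kinase-Glo luminescence readout, normalized to no-enzyme (full inhibition) and uninhibited wells.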
NS1 inh: blocks influenza NS1 protein function; hit rate 0.4% among 270,000; Potency, µM (series often up to 46.1 µM); calls by dose curve; also: actives are rising curves; nearly all actives have a fitted effect of over 50% in size
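Compounds were scored for reversing the slow growth caused by influenza A NS1 in S. cerevisiae, measured by optical density at 600 nm. Assay medium contained 2% galactose at pH 6.0; NS1-free yeast of the same strain were the positive control.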
AMA1-RON2 inh: AMA1-RON2 (P. falciparum) interaction inhibition | AlphaScreen AMA1-biotinylated RON2 peptide binding | Potency, µM (doses to about 58.2 µM), most hits filed as inhibitors | hit rate 0.2% among 360,000 | AID 720542; also: nearly all actives have a fitted effect of over 45% in size
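AMA1 (3D7) with his tag at 25 nM final met compounds first, then biotinylated RON2 peptide at 25 nM; detection used donor plus acceptor beads, 10 µg/mL apiece, read by AlphaScreen after 30 min at room temperature.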
Giardia FBPA inh-1: Giardia lamblia aldolase inhibition. purified Giardia FBPA. Potency, µM (doses to about 59.6 µM), hits mostly inhibitors. hit rate 0.71% among 290,000. AID 2451; also: nearly all actives have a fitted effect of over 55% in size
Target sequence (A8B2U2 whole entry, looked up): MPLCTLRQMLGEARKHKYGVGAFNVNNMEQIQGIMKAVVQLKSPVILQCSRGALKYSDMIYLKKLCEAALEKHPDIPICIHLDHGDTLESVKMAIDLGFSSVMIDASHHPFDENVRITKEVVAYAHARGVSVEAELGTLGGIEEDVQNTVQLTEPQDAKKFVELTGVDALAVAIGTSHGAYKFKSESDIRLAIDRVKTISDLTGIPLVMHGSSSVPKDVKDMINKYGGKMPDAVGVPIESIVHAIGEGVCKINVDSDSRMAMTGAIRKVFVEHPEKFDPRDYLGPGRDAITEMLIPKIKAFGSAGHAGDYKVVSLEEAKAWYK
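40 nM FBPA preincubated 10 min at RT with compound (up to 57.5 uM final), then substrate plus GAPDH/TPI/NAD/arsenate coupling and diaphorase/resazurin added. Fluorescence read after 20 min at RT, 525/598 nm.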
Tb PYK inh: T. brucei pyruvate kinase inhibition | Q57TT1 | hit rate 0.12% among 410,000 | AID 624173 | TbPYK enzyme, Kinase-Glo Plus ATP luminescence, 45 min | Potency, µM (doses to about 76.8 µM), actives largely listed as inhibitors; also: nearly all actives have a fitted effect of over 50% in size
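Enzyme and substrate buffer are dispensed first and compound is pin-transferred. ADP at 130 uM final then starts the reaction, which runs 45 min at room temperature. Detection reagent is added for 10 min before luminescence is imaged.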
Giardia growth: inhibitors of Giardia lamblia growth | shares compounds with Giardia FBPA inh-1 | Giardia lamblia trophozoite growth inhibition | Potency, µM (doses to about 57.5 µM), most hits filed as inhibitors | hit rate 5% among 1,500;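 also: trophozoites exposed to compound for 48 h at 37 °C; nearly all actives have a fitted effect of over 70% in size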
Mammal cell tox: counter-screen for Giardia aldolase inhibitors: mammalian cell toxicity. hit rate 4% among 1,500. mammalian cell viability counter-screen, qHTS. Potency, µM (series often up to 57.5 µM), usual class: inhibitors. AID 2786. shares compounds with Giardia FBPA inh-1;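 also: Chinese hamster ovary cells used as mammalian cytotoxicity surrogate; viability measured as cellular ATP by luminescence; compound exposure lasted 48 h before reading; nearly all actives have a fitted effect of over 60% in size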
Giardia FBPA inh-2: confirmation of Giardia fructose-bisphosphate aldolase inhibitors; shares compounds with Giardia FBPA inh-1; purified Giardia aldolase enzyme activity, qHTS; Potency, µM (highest dose often 57.5 µM), actives largely listed as inhibitors; hit rate 5% among 1,500; AID 2787; also: nearly all actives have a fitted effect of over 45% in size
Rabbit FBPA inh: selectivity test for Giardia aldolase inhibitors: rabbit aldolase; shares compounds with Giardia FBPA inh-1; Rabbit muscle FBPA enzyme inhibition, selectivity counter-screen; Potency, µM (titrated, usually from 57.5 µM), most hits filed as inhibitors; hit rate 4% among 1,500; also: nearly all actives have a fitted effect of over 60% in size
GAPDH coupling: counter-screen for Giardia aldolase inhibitors: GAPDH coupling enzyme. hit rate 6% among 1,500. shares compounds with Giardia FBPA inh-1. GAPDH coupling enzyme counterscreen, biochemical, qHTS. Potency, µM (doses to about 57.5 µM), actives largely listed as inhibitors; also: nearly all actives have a fitted effect of over 55% in size
A number is an active result; . = inactive; ? = inconclusive; / = no result shown; [ ] = remark or other dose. This is a sample that favours compounds with a hit; in the whole collection about 1.2% have one here. Unless noted, calls follow the shape of the dose curve; as a rule, active = well fitted curve in the direction sought with a large enough effect; inconclusive = small, poorly fitted or top-dose-only effect, or another doubt; inactive = no such curve, though single readings can be large; an effect the other way counts as inactive or inconclusive.

SMILES	LmPK inhibitor	NS1 inh	AMA1-RON2 inh	Giardia FBPA inh-1	Tb PYK inh	Giardia growth	Mammal cell tox	Giardia FBPA inh-2	Rabbit FBPA inh	GAPDH coupling
NN1C(=O)/C(=C2/Sc3ccccc3N2CCCS(=O)(=O)O)SC1=S	.	.	.	18µM	.	.[10.4 µM]	.	.	.	.
O=C(CCc1ccccc1)NNC(=O)c1ccccn1	.	/	.	17.7µM	.	11.2µM	?	.	.	.
CNC(=O)CN1C(=O)c2cccc3cccc1c23	.	.	.	.	.	/	/	/	/	/
CN(C)CCCCOc1ccccc1F	.	.	.	20µM	.	?	.	.	.	.
COC(=O)c1ccc(OCC2c3cc(OC)c(OC)cc3CCN2C(=O)c2ccc(F)cc2)cc1 (stereo unspecified)	/	/	/	/	.	/	/	/	/	/
COc1ccc(NC(=S)N(CCCN2CCC(C)CC2)Cc2cccs2)cc1Cl	.	/	.	16µM	?	.[10.4 µM]	.	.	.	.
COc1ccc(/C=N/NC(=O)C(=O)/C=C2\NC3(CCCC3)Cc3ccccc32)cc1	.	.	.[2.32 µM]	.	.	/	/	/	/	/
O=C1CN(C(=O)Nc2ccccc2Cl)C(c2ccccc2)c2c(sc3c2CCCC3)N1 (stereo unspecified)	/	/	/	/	.	/	/	/	/	/
O=C(O)CC1S/C(=N/N=C/c2ccccn2)NC1=O (stereo unspecified)	.	.	.	18µM	.	.	.	.	.	.
C=CCC(NCc1ccccc1)c1ccc(OC)cc1 (stereo unspecified)	.	.	.	14µM	.	.	.	.	.	.
O=[N+]([O-])c1cc2c(cc1CN1CCN(CCOCCO)CC1)OCO2	.	.	.	10µM	.	.[10.4 µM]	.	.	.	.
CC1CCN(S(=O)(=O)c2ccc(C(=O)Nc3nnc(C4=COCCO4)o3)cc2)CC1	.	.	.	/	.	/	/	/	/	/
COc1ccc(Nc2ncc3c(n2)CCN(Cc2sccc2C)C3)c(OC)c1	/	/	/	/	.	/	/	/	/	/
O/N=C/c1ccc2cccc(O)c2n1	.	.	.	7.1µM	.	.[10.4 µM]	.	2µM	.	.
O=C(CCC1CCN(Cc2ccccc2)CC1)c1ccc2c(c1)NCCCC2	/	/	/	/	.	/	/	/	/	/
COc1cccc(OC)c1-c1cc(C(=O)NC2(C(=O)O)C3CC4CC(C3)CC2C4)nn1-c1ccc(C(=O)N(C)CCCN(C)C)cc1C(C)C (stereo unspecified)	/	/	/	.	/	/	/	/	/	/

Bioassay records (PubChem BioAssay)
